Laboratory results published in PubChem BioAssay AID435003 (Sanford-Burnham Center for Chemical Genomics, 2010).
Among all 330,000 compounds or so, about 1,700 (0.52%) were called active. Rule as the data show it: active = inhibition above about 50%; inactive = the rest. This excerpt belongs to a sample that is enriched for actives.

Test: inhibitors of induced NF-kB luciferase reporter, primary screen, TCR NF-kB activation inhibitor project, cell-based, luminescence, uHTS (AID 435003)
Conditions: Jurkat, PMA/ionomycin-induced NF-kB luciferase reporter, at 4 µM, stronger effect = higher value

inhibition, inactive:
CCCC(=O)Nc1nc2ccc(NC(=O)c3cccnc3)cc2s1 40.8%, Cc1ccc(NC(=O)Cn2nnc(C(=O)NCc3ccco3)c2N)c(C)c1 -3.15%, Cc1cc(C(=O)COc2ccc(Br)cc2F)c(C)n1C1CC1 -9.16%, COc1cccc(CN2CCNC(=O)C2CC(=O)N(C)CCc2ccccn2)c1 (centres undefined) -0.459%, O=[N+]([O-])/C=C1\CCCCCN1 -12.2%, COc1ccc(C)cc1NC(=O)C(OC(=O)c1cccc(S(=O)(=O)N(C)c2ccccc2)c1)c1ccccc1 (centres undefined) 10.1%, COc1ccc(/C(C)=N\NC(=O)c2ccc(-c3ccccc3)cc2)c(F)c1 -14.4%, CC(=O)N1CSCC1C(=O)O (centres undefined) -5.84%, CC(=O)c1ccc(N2CCN(C(=O)C3CCN(S(=O)(=O)c4ccc5c(c4)CC(C)N5C(=O)C4CC4)CC3)CC2)cc1 (centres undefined) -3.75%, COC(=O)c1ccc(C(=O)Nc2cc(Cl)ccc2Cl)cc1NC(=O)c1ccccc1C -2.99%, CCc1ccc(NC2Nc3cc(C)nn3S2)cc1 (centres undefined) -76.8%, CC(=O)Nc1ccc(NC(=O)C2CCCN(S(=O)(=O)c3ccc(Cl)cc3)C2)cc1 (centres undefined) -4.31%, Cc1cc(C(=O)N/N=C/c2ccccn2)c2ccccc2n1 3.68%, N/C(=N\OC(=O)Cc1ccccc1[N+](=O)[O-])c1ccc(Br)cc1 1.58%, Cc1c(C)c(C)c(S(=O)(=O)N2CCC3(CC2)OCCO3)c(C)c1C -2.3%, CCC/C=C(\CCC)C(NC(=O)Cc1ccccc1)c1ccc(C(=O)OC)cc1 (centres undefined) 25.8%, COC(=O)C1=NN(c2ccccc2)C2C(=O)N(c3ccccc3OC)C(=O)C12 (centres undefined) 25.7%, Cc1cccc(Nc2nc(NCCO)nc(N3CCCC3)n2)c1 5.92%, CC(C)c1ccc(S(=O)(=O)N2CCN(C(=O)c3ccc(N4CCCC4)c([N+](=O)[O-])c3)CC2)cc1 7.91%, O=C1NC(c2cc3c(cc2Cl)OCO3)Oc2ccccc21 (centres undefined) -7.28%, COc1ccc(N2CC(NS(=O)(=O)c3ccc4ccccc4c3)CC2=O)cc1 (centres undefined) 4%, CCOc1ccc(/C=N/NC(N)=S)cc1 -13%, COc1ccc(/C=N/NC(=O)C(C)N(c2ccc(OC)cc2)S(C)(=O)=O)cc1 (centres undefined) 13.9%

inhibition, active:
C=CCn1c(SCc2c(C)noc2C)nc2sc3c(c2c1=O)CCC(C)C3 (centres undefined) 69.9%, Cc1ccc(N2CCN(c3ccc([N+](=O)[O-])cn3)CC2)c(C)c1 50.7%, Cc1ccc2nc(-c3ccncc3)cc(C(=O)Nc3ccc(OC(F)F)cc3)c2c1 53.6%, COc1ccccc1NC1=NC(c2ccc(Cl)cc2)N=C(N)N1 (centres undefined) 60.9%, CCOc1[nH]n(-c2ccc(Cl)cc2)c(=O)c1C=Nc1ccc(O)cc1 56.7%, COc1cccc(/C=N/NC(=O)c2[nH]nc3c2CCc2ccccc2-3)c1O 60.8%
